In ChEMBL document CHEMBL3988442, “University of Dundee, Small-Polar-MMV Screening Library” (2021):
For some of these results: Measured potencies and affinities stand elsewhere.

What was measured:
Parameters in all cases: scale not given: direction of the effect not stated beside the values
[1] = target: Protein translocase subunit SecA (Escherichia coli (strain K12)) (UniProt P10408); assay: Assay to Identify E. coli SecA ATPase Inhibitors; assay type: functional; conditions: 30 µM
[2] = target: T1, Ubiquitin-activating enzyme e1, putative (Leishmania donovani (strain BPK282A1)) (UniProt E9BSI1); assay: Leishmania donovani Ubiquitin Activating Enzyme (LdE1); assay type: functional; conditions: 30 µM
T1 sequence (whole entry): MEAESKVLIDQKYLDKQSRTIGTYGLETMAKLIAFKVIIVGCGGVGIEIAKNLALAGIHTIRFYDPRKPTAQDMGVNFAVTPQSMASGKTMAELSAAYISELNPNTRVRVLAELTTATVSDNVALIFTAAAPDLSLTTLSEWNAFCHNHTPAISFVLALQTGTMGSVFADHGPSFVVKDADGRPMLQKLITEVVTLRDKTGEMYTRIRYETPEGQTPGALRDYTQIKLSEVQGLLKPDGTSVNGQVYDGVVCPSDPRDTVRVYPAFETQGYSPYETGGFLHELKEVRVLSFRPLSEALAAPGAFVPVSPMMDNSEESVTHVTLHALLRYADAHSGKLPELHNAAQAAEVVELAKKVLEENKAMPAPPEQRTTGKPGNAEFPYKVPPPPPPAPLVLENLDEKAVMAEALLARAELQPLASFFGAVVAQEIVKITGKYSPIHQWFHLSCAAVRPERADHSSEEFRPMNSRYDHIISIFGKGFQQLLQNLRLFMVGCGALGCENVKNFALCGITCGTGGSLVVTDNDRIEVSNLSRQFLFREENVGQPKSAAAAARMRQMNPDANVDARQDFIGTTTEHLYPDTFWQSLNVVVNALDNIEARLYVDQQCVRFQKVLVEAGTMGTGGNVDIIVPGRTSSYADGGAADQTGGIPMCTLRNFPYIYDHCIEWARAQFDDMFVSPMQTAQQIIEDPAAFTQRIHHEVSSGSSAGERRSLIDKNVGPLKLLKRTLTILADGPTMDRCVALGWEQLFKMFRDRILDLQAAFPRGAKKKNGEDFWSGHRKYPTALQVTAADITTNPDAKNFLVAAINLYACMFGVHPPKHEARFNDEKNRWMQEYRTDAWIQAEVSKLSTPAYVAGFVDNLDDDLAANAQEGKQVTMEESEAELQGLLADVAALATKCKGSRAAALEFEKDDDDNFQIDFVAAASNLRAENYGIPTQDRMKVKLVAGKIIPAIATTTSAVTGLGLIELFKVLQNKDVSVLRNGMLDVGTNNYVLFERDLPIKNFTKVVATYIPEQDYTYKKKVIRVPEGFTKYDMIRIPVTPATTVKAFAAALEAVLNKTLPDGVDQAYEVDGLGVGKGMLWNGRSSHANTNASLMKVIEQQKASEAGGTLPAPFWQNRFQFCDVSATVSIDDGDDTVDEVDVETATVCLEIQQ

[3] = target: AMP-activated protein kinase, AMPK (Homo sapiens) (UniProt P54646+O43741+P54619+Q9UGJ0+Q9Y478+Q13131+Q9UGI9); assay: AMP-dependent Kinase enzyme assay. An in vitro enzyme assay that detects ADP turnover that is directly proportional to AMPK activity. This uses naive AMPK that is activated during the assay with MK-8722; assay type: functional; conditions: 30 µM
[4] = target: Sialic acid-binding Ig-like lectin 9 (Homo sapiens) (UniProt Q9Y336); assay: Hs-Siglec9 ALPHAscreen SOP 20170721; conditions: 10 µM
Sequence of Sialic acid-binding Ig-like lectin 9 (Homo sapiens) (Q9Y336 whole entry): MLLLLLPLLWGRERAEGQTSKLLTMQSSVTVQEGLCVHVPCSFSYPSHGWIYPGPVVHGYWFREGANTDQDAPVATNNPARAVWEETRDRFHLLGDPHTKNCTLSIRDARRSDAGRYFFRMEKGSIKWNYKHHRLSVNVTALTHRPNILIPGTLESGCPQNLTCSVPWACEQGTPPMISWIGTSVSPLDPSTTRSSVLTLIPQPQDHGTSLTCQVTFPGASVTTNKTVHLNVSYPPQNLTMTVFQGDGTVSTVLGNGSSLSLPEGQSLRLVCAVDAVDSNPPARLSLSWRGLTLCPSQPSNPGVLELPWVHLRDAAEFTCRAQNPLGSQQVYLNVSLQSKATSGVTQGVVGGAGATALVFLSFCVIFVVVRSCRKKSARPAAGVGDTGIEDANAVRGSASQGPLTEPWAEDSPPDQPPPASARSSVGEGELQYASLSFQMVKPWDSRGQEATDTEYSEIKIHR

[5] = test system: Trypanosoma cruzi; assay: Trypanosoma cruzi phosphomannomutase and mannose-1-phosphate guanylyltransferase assay; assay type: functional; conditions: 10 µM
[6] = target: T2, Arginase-2, mitochondrial (Homo sapiens) (UniProt P78540); assay: in vitro enzyme assay to detect the production of urea directly proportional to the activity of Arginase II; assay type: functional; conditions: 33.3 µM; further: in the data most compounds retested in dose-response had high values
T2 sequence (whole entry): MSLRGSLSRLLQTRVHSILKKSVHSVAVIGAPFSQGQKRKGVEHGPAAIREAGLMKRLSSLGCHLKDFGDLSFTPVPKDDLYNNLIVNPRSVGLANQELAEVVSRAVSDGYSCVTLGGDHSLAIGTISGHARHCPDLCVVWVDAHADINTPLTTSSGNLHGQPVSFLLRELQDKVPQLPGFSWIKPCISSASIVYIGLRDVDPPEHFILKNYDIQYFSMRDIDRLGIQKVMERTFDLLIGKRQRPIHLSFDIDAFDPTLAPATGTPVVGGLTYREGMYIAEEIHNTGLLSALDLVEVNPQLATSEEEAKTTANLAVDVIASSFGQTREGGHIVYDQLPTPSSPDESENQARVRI

[7] = target: T3, Proteasome subunit beta (Trypanosoma cruzi) (UniProt O96673); assay: Trypanosoma cruzi proteasome chymotrypsin-like activity (TcProtChymo) assay.; further: in the data most compounds retested in dose-response had high values; assay type: functional; conditions: 9.37 µM
T3 sequence (whole entry): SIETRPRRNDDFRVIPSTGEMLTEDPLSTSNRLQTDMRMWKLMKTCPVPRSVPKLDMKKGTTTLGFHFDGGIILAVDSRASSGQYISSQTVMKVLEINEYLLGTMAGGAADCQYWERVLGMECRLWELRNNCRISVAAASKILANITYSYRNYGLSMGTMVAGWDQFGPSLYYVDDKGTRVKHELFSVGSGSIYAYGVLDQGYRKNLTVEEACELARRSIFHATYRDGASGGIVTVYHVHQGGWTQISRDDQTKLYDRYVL

[8] = organism: Homo sapiens; assay: To identify inhibition of the IFN signalling (Jak-Stat) pathway via expression of an eGFP reporter gene under the control of an IFN-stimulated response element (ISRE) containing MxA promoter.; assay type: functional; conditions: 30 µM
[9] = target: T4, Tyrosyl-tRNA synthetase, putative (Trypanosoma cruzi (strain CL Brener)) (UniProt Q4DSP6); assay: Trypanosoma cruzi tyrosyl tRNA synthetase (TcYRS) _High Tyrosine SOP; assay type: functional; conditions: 30 µM; further: in the data most compounds retested in dose-response had high values
T4 sequence (whole entry): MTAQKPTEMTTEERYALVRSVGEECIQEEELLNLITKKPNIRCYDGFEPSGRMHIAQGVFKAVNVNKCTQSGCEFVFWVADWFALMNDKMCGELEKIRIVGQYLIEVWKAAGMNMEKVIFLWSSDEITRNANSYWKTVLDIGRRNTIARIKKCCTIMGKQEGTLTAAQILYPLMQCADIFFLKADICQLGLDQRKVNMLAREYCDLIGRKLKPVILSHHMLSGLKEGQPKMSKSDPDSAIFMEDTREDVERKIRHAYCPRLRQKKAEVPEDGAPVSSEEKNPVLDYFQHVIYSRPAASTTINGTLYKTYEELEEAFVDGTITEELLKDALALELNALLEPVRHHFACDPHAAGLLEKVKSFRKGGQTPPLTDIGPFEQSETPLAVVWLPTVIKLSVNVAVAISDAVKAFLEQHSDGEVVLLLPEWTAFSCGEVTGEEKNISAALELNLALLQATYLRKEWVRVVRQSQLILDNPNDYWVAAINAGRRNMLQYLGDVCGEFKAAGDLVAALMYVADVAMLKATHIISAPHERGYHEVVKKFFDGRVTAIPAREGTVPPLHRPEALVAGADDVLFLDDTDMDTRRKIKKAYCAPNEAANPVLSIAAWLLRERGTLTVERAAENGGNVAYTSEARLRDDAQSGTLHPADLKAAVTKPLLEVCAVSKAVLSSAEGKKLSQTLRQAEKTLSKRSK

[10] = target: T4, Tyrosyl-tRNA synthetase, putative (Trypanosoma cruzi (strain CL Brener)); assay: Trypanosoma cruzi tyrosyl tRNA synthetase (TcYRS) SOP; assay type: functional; conditions: 30 µM
[11] = target: Chromo domain-containing protein 1 (Saccharomyces cerevisiae (strain ATCC 204508 / S288c) (Baker's yeast)) (UniProt P32657); assay: ScCHD-1 Enzyme Inhibition Assay; assay type: functional; conditions: 30 µM; further: in the data most compounds retested in dose-response had high values
Sequence of Chromo domain-containing protein 1 (Saccharomyces cerevisiae (strain ATCC 204508 / S288c) (Baker's yeast)) (P32657 whole entry, the tested form may be a part): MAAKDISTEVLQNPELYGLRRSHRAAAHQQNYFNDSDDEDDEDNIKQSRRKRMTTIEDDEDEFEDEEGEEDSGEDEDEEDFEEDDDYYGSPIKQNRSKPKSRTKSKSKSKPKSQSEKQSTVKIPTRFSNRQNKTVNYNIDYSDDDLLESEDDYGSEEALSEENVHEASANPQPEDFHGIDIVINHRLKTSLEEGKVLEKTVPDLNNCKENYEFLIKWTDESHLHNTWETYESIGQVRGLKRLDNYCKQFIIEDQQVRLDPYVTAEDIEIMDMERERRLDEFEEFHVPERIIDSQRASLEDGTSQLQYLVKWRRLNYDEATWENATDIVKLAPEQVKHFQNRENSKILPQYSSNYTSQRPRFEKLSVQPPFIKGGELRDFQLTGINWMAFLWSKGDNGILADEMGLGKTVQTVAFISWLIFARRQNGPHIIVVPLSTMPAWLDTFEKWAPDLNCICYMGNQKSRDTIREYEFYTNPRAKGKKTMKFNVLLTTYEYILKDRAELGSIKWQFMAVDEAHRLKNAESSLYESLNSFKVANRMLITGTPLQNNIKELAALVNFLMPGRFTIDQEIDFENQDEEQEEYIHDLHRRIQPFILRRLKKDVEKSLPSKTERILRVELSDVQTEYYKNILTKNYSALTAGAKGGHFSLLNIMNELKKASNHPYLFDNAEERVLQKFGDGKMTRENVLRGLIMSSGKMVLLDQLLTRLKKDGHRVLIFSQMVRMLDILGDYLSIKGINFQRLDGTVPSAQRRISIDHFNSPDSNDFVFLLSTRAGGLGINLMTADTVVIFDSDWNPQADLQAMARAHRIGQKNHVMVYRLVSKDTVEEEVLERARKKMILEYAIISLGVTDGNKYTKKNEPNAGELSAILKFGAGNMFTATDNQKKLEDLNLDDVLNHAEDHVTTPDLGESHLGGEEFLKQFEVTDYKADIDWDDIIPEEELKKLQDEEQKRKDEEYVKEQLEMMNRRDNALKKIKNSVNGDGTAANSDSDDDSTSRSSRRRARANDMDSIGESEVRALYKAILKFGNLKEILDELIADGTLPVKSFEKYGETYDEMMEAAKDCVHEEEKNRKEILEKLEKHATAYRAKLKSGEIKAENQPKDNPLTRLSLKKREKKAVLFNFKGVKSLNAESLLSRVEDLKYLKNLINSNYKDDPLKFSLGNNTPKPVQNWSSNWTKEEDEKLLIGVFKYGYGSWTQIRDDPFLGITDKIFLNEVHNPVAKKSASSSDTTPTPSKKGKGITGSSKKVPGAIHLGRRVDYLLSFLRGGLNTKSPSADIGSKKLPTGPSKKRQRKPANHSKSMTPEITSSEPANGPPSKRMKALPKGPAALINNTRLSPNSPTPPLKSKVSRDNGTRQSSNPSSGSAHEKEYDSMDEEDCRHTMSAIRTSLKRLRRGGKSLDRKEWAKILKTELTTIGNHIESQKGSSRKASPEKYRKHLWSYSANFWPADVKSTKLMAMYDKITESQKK

Sequence of Protein translocase subunit SecA (Escherichia coli (strain K12)) (P10408 whole entry): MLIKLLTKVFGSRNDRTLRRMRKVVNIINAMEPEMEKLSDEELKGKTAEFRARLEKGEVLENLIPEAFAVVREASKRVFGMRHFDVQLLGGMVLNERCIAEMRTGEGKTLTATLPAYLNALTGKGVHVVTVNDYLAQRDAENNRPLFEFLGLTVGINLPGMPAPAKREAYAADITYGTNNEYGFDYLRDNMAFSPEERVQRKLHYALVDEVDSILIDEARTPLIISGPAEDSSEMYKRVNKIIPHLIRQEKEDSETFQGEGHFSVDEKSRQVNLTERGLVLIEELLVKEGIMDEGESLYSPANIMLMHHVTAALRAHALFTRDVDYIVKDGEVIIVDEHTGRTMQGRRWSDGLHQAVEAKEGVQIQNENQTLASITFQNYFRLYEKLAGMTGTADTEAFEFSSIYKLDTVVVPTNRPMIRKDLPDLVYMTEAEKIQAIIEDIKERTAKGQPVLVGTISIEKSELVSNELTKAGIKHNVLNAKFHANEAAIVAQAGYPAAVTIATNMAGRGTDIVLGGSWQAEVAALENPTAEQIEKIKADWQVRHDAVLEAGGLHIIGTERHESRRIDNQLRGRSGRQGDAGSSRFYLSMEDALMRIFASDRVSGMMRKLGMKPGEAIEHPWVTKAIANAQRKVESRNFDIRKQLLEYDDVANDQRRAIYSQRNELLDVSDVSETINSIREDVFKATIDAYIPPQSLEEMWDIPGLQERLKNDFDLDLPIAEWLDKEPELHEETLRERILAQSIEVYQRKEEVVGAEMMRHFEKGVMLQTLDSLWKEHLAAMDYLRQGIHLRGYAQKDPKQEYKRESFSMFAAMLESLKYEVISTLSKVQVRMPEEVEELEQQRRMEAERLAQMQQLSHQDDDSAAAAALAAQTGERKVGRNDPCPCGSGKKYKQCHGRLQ

| SMILES | Percent Effect [1] | Percent Effect [2] | Percent Effect [3] | Percent Effect [4] | Percent Effect [5] | Percent Effect [6] | Percent Effect [7] | Percent Effect [8] | Percent Effect [9] | Percent Effect [10] | Percent Effect [11] |
| --- | --- | --- | --- | --- | --- | --- | --- | --- | --- | --- | --- |
| CN1CC[C@H](c2ccccc2)[C@@H]2[C@H]1CCCCN2C(=O)c1cnccn1 | -2.95% | -4.05% | 7.03% | 1.21% | 3.75% | -5.34% | 10.8% | 3.3% | 4.3% | 3.9% | -14% |
| Cn1c(C(F)(F)F)nn(CCNC(=O)CSCc2ccccc2)c1=O | -3.49% | 8.22% | 2.99% | 4.38% | 4.7% | 5% | 4.79% | 14.2% | 4.3% | 15% | -4.6% |
| Cc1nc(CNCC2CCCN2c2cccnn2)cs1 (stereo not given) | -2.04% | -2.63% | 1.93% | 0.202% | -3.38% | 6.51% | -1.84% | 14.7% | 2.45% | 0% | 4.5% |
| COCC(c1cccc(C(F)(F)F)c1)N(C)C(=O)c1cc(C)no1 (stereo not given) | -0.889% | 13.2% | 1.05% | -2.93% | 0.564% | 4.98% | 6.68% | 10.2% | 1.47% | 19.5% | -12.2% |
| CCn1cc(CN(C)C(=O)c2cccc(CCC(C)(C)O)c2)cn1 | -5.71% | 5.33% | -1.82% | -0.5% | -5.36% | 1.04% | 15% | 9.2% | 7.1% | 6.17% | -6.76% |
| CC(C)CN1CCCn2nc(CNC(=O)c3cccnc3O)cc2C1 | -5.79% | 21.3% | -6.62% | 22.5% | 6.52% | 5.73% | 13.2% | 13.9% | 6.01% | 18.5% | -7.12% |
| CC(C)CN1C[C@H]2CCN(c3ncccn3)CC[C@H]2S1(=O)=O | -1.59% | 20.8% | -1.01% | 12.2% | 6.39% | -15.2% | 15% | -0.732% | 6.45% | 13.6% | 118% |
| O=C1CC(c2ccccc2)c2c(n3ccsc3nc2=O)N1 (stereo not given) | -4.74% | 17.3% | -7.29% | 1.39% | 2.16% | -6.87% | 13.3% | 5.81% | 5.29% | 15.4% | -7.95% |
| Cc1nn(C)c2cn(C(C)C(=O)NCc3cccnc3)nc12 (stereo not given) | -2.07% | 14.7% | -8.7% | 5.87% | 1.77% | -6.16% | 17.9% | 20.4% | -4.23% | 10.3% | -9.99% |
| CC(C)c1nnc2n1CCN(CC(=O)N1CCc3ccccc3C1)C2 | -3.76% | 2.63% | -2.4% | 1.05% | 6.01% | -1.53% | -0.167% | 5.07% | 7.35% | 9.76% | -9.88% |
| N#Cc1cc(NC(=O)C2CC=CC2)ccc1N1CCC(O)CC1 | -3.63% | 2.7% | -2.38% | 4.36% | -0.193% | 1.91% | 7.41% | 0.178% | 2.65% | 7.32% | -2.26% |
| CCN1CCN(CC(O)c2ccc(OC(F)(F)F)cc2)CC1 (stereo not given) | -9.59% | 16.2% | -17.6% | 27.4% | 9.34% | -19.6% | 9.73% | 0.571% | 6.4% | 18.5% | -20.3% |
| O=C(NC1CC(=O)N(Cc2cccc(F)c2)C1)c1ccncc1 (stereo not given) | -2.44% | -8.11% | 4.25% | -3.94% | -1.93% | -0.476% | 10.7% | 1.72% | 1.59% | 4.88% | 0.971% |
| O=C(CCc1ccccc1F)NS(=O)(=O)c1ccc2c(c1)OCCCO2 | -6.43% | 11.4% | 2.28% | 1.9% | -0.923% | -4.95% | 9.09% | 6.8% | 2.08% | 12.7% | -20.4% |
| CN1CCOC(CNCCc2ccccn2)C1 (stereo not given) | -2.22% | 20.2% | -8.39% | -6.71% | -3.31% | 5.7% | 5.32% | 16.5% | 8.37% | 16.5% | -2.67% |
| CCc1nc(C2CCCN(C(=O)CN(C)S(C)(=O)=O)C2)no1 (stereo not given) | -5.19% | 18.2% | -2.51% | -7.32% | 6.95% | -2.32% | 9.3% | 0.959% | 6.67% | 21.2% | -25.7% |
| CN(C)S(=O)(=O)N1CCC[C@]2(C[C@@H](Oc3ccccn3)CO2)C1 | -0.984% | 7.79% | 2.82% | 5.42% | -4.63% | -5.81% | 9.75% | 5% | -1.06% | 6.41% | -6.01% |
| COc1cc(CNCc2c(C)nn(C)c2N(C)C)ccn1 | -2.79% | 5.41% | -15.9% | 8.34% | 4.25% | -3.61% | 1.62% | 9.11% | 4.43% | 18.5% | -11.1% |
| O=C(CC1CCCC1)NCCn1ccc(-c2ccccn2)n1 | -2.17% | 2.6% | 9.65% | 12% | -3.85% | 0.645% | -2.09% | -8.59% | 2.12% | 6.41% | -2.03% |
| Cc1cc(C)n(C2CCCN(C(=O)Cc3csc(C)n3)C2)n1 (stereo not given) | -3.62% | 0% | -2.28% | 17.5% | 6.7% | 1.9% | 4.34% | -6.53% | 4.43% | -3.8% | -6.83% |
